Data from article PMC7862700, “An all-to-all approach to the identification of sequence-specific readers for epigenetic DNA modifications on cytosine”.

How the values were obtained:
Test in all cases: DAPPL (digital affinity profiling via proximity ligation, sequencing); 10 mM Tris-HCl pH 7.5, 50 mM NaCl, 1 mM DTT, 4% glycerol, room temperature, 30 min; GST-TFs on glutathione beads, 16-mer random dsDNA library, 0.1% formaldehyde crosslink after washing; high values mean tight binding
Details in all cases: protein: recombinant; tags: N-terminal GST; dsDNA, one strand shown
FLI1 = target: T1, FLI1 (Homo sapiens, UniProt Q01543 1-452)
T1 sequence: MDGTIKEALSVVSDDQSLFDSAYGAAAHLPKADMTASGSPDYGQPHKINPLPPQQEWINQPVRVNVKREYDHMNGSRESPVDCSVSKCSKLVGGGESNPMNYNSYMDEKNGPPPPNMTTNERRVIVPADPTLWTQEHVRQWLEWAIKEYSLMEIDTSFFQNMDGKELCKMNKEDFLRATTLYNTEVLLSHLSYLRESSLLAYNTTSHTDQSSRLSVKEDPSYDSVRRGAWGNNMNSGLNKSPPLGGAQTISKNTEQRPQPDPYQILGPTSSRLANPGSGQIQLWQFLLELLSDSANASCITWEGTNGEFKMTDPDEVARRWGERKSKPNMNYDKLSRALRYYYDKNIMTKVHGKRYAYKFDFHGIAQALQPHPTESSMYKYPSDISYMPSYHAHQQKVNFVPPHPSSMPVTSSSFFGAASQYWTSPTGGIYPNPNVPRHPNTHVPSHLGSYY
How it was run: (§1)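 Binding signal is defined as a hexamer's read frequency for one factor over its frequency for the tag-only sample. To obtain reads, GST-fused human transcription factors were expressed in yeast, captured on glutathione beads, barcoded with DNA and pooled with that sample. Pools met 200 nmole of a 16-mer random double-stranded DNA library in Tris/NaCl/DTT/glycerol buffer for 30 min at room temperature before washing, 0.1% formaldehyde crosslinking, proximity ligation (BsaI/T4 ligase, 1 h, 37 °C), PCR and Illumina NextSeq500 sequencing.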

ELK1 = target: T2, ELK1 (Homo sapiens, UniProt P19419 1-428)
T2 sequence: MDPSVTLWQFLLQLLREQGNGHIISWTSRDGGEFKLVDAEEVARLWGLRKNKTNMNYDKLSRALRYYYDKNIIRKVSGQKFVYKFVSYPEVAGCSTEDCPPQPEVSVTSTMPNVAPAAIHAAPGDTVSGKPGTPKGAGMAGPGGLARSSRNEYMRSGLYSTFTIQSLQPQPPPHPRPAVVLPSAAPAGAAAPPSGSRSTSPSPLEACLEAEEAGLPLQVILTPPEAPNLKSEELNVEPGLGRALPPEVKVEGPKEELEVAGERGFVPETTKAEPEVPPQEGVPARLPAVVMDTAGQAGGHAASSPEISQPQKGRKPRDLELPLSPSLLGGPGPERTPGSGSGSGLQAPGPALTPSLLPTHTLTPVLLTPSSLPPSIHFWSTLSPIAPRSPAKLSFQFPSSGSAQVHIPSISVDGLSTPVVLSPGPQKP
How it was run: as §1

GABPA = target: T3, GABPA (Homo sapiens, UniProt Q06546 1-454)
T3 sequence: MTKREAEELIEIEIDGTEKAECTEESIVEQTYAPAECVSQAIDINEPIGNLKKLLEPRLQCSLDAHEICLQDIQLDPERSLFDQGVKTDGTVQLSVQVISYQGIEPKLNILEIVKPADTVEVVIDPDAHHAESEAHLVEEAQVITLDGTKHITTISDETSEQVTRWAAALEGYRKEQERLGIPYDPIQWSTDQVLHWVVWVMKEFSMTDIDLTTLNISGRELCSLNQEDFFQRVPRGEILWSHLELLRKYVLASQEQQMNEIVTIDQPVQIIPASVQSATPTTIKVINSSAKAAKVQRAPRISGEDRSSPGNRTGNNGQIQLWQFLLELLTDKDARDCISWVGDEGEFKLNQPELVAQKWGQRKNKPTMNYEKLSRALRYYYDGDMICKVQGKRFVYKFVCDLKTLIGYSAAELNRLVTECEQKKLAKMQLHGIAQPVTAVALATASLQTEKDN
How it was run: as §1

ERG = target: T4, ERG (Homo sapiens, UniProt P11308 1-479)
T4 sequence: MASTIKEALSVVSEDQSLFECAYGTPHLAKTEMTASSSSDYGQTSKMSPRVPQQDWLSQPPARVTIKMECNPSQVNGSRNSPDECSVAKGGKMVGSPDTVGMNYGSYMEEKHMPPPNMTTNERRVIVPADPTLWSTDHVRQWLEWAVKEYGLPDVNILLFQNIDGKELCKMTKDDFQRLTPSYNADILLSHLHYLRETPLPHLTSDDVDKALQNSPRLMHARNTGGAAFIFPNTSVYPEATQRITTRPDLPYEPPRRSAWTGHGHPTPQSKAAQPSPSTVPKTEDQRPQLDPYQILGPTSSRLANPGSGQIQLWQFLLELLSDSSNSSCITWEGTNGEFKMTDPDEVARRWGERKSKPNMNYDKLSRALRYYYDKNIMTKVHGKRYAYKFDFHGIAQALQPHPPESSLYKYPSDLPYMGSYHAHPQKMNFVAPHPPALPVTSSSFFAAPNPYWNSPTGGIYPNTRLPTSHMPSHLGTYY
How it was run: as §1

ELF1 = ELF1 (Homo sapiens, UniProt P32519 1-619)
Chain of ELF1 (P32519 whole entry): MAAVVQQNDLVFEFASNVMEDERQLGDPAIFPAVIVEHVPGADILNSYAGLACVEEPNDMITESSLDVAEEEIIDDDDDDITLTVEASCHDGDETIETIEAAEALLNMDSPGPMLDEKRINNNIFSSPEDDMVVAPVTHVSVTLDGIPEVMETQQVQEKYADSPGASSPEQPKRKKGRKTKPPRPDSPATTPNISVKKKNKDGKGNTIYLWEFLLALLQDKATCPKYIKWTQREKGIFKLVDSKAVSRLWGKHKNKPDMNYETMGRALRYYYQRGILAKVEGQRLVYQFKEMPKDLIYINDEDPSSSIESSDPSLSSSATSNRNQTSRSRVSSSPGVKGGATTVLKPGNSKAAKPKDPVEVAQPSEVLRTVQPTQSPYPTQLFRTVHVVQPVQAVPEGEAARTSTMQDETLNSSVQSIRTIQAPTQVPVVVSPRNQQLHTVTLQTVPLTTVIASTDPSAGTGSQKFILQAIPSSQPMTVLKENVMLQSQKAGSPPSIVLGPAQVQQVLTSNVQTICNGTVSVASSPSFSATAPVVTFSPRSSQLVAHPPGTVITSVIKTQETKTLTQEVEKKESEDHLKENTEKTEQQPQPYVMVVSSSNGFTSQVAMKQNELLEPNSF
How it was run: as §1

EHF = target: T5, EHF (Homo sapiens, UniProt Q9NZC4 1-300)
T5 sequence: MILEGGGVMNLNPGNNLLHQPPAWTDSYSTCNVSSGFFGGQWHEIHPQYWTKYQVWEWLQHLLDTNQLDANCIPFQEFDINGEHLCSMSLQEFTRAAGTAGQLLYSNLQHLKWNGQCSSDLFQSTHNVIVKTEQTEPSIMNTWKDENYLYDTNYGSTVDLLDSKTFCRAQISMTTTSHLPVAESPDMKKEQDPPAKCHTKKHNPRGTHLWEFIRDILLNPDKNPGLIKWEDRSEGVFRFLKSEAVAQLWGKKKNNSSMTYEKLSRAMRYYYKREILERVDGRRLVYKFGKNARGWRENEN
How it was run: as §1

SPI1 = SPI1 (Homo sapiens, UniProt P17947 1-270)
How it was run: as §1

SPIB = SPIB (Homo sapiens, UniProt Q01892 1-262)
Chain of SPIB (Q01892 whole entry): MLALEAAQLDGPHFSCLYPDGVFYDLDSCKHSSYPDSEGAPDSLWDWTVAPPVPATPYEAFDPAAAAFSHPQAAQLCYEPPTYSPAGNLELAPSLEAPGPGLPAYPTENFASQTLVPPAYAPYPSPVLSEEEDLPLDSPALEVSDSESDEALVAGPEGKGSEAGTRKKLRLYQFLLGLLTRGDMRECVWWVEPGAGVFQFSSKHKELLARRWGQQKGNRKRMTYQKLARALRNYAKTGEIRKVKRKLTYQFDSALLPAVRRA
How it was run: as §1

ELK3 = target: T6, ELK3 (Homo sapiens, UniProt P41970 1-407)
T6 sequence: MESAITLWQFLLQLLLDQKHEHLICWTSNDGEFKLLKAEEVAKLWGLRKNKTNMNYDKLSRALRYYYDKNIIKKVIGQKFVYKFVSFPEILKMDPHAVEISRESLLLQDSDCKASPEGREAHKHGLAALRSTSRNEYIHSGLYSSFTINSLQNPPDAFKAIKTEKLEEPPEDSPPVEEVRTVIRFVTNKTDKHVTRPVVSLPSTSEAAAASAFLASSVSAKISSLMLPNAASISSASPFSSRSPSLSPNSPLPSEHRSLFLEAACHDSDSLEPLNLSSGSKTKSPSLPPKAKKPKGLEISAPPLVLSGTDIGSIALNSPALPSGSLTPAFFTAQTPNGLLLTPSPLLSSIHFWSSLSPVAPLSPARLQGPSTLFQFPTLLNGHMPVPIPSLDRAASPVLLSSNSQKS
How it was run: as §1

FEV = target: T7, FEV (Homo sapiens, UniProt Q99581 1-238)
T7 sequence: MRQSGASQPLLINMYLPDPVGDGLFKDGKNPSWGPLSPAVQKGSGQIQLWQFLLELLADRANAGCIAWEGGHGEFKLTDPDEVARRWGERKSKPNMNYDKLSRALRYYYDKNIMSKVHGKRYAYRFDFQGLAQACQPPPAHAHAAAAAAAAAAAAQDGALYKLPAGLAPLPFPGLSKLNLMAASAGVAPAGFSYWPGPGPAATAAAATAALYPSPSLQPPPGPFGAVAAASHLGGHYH
How it was run: as §1

ETV5 = ETV5 (Homo sapiens, UniProt P41161 1-510)
Chain of ETV5 (P41161 whole entry): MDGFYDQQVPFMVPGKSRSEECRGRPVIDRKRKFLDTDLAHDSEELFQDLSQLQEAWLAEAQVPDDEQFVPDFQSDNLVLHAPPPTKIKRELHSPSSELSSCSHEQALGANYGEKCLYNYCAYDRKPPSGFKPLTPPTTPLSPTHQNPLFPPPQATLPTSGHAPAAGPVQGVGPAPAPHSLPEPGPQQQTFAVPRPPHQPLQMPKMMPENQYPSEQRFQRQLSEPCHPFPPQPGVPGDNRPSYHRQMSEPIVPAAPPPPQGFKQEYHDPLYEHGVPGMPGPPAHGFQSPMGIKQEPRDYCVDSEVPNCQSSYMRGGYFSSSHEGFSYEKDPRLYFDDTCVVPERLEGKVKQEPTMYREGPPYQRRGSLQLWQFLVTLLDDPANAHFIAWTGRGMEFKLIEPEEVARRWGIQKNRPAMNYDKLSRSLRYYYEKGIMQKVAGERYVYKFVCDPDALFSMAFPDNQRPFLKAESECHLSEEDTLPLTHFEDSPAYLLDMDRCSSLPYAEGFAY
How it was run: as §1

SPIC = target: T8, SPIC (Homo sapiens, UniProt Q8N5J4 1-248)
T8 sequence: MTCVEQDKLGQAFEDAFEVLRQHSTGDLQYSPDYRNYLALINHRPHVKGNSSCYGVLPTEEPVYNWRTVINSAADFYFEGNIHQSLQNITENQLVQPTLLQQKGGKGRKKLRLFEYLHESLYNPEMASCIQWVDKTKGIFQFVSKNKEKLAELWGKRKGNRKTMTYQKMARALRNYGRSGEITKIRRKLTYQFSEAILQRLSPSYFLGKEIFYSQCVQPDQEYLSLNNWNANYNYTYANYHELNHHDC
How it was run: as §1

ELF4 = ELF4 (Homo sapiens, UniProt Q99607 1-663)
Chain of ELF4 (Q99607 whole entry): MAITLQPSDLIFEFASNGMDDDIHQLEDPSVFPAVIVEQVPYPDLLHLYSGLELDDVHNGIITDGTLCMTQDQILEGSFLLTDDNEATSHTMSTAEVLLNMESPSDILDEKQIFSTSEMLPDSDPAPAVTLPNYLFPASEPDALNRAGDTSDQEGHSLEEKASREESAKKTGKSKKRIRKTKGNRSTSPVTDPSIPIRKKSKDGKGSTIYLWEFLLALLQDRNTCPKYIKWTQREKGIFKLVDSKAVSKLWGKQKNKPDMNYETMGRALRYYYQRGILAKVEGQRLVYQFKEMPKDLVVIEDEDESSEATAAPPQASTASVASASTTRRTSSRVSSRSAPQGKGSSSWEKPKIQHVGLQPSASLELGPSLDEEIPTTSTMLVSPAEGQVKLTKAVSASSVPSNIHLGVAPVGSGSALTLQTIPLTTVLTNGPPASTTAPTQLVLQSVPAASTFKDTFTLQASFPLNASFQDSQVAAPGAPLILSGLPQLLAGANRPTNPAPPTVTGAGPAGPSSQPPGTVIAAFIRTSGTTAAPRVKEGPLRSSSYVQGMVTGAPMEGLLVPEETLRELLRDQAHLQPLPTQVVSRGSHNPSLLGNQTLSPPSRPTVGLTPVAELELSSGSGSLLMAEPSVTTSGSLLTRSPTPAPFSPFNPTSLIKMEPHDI
How it was run: as §1

ELK4 = target: T9, ELK4 (Homo sapiens, UniProt P28324-2 1-405)
T9 sequence: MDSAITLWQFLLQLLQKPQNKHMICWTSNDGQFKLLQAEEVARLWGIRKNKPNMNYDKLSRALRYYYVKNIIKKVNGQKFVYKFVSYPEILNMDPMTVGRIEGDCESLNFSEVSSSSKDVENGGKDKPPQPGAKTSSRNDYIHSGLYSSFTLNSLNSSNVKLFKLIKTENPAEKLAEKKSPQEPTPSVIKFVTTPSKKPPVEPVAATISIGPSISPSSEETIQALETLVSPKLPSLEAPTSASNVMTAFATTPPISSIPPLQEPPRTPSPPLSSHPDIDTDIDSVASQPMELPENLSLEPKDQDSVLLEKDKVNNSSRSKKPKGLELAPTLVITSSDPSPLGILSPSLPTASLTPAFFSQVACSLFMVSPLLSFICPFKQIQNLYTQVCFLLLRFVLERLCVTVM
How it was run: as §1

ETV2 = target: T10, ETV2 (Homo sapiens, UniProt O00321 1-342)
T10 sequence: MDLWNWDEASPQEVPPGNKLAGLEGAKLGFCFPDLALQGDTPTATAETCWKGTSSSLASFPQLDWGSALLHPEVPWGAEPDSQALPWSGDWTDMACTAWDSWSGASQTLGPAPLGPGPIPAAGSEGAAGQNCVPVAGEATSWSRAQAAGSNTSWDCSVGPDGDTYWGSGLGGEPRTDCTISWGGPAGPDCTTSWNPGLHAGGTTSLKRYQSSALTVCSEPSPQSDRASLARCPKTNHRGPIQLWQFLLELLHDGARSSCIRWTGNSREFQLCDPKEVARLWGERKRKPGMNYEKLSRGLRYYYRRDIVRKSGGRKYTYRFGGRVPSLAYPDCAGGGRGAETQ
How it was run: as §1

ELF3 = target: T11, ELF3 (Homo sapiens, UniProt P78545 1-371)
T11 sequence: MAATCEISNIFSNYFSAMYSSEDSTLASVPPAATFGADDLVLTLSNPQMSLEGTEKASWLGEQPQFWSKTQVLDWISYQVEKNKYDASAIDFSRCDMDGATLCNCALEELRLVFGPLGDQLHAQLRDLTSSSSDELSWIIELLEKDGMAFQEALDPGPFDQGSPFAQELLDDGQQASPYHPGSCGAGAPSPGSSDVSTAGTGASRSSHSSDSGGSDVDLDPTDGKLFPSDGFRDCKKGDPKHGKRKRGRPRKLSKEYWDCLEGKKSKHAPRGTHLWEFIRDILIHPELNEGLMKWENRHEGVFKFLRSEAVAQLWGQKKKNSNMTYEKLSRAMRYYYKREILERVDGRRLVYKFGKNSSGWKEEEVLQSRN
How it was run: as §1

ETV1 = ETV1 (Homo sapiens, UniProt P50549 1-477)
Chain of ETV1 (P50549 whole entry): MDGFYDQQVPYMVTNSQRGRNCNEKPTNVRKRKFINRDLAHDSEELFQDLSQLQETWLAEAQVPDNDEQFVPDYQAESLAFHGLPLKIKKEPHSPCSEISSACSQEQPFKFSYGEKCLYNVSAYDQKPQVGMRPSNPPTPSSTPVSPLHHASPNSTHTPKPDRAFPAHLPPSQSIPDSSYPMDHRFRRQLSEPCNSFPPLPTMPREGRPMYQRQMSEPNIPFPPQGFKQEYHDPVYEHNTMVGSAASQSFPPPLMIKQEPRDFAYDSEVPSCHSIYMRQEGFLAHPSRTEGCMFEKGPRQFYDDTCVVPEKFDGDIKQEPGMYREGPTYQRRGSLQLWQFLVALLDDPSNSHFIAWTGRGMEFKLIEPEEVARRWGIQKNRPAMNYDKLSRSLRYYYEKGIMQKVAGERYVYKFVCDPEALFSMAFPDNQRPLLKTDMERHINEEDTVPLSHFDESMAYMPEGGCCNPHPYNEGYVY
How it was run: as §1

Sequence	binding signal (FLI1)	binding signal (ELK1)	binding signal (GABPA)	binding signal (ERG)	binding signal (ELF1)	binding signal (EHF)	binding signal (SPI1)	binding signal (SPIB)	binding signal (ELK3)	binding signal (FEV)	binding signal (ETV5)	binding signal (SPIC)	binding signal (ELF4)	binding signal (ELK4)	binding signal (ETV2)	binding signal (ELF3)	binding signal (ETV1)
CCGCCG	1.29 fold enrichment (6-mer frequency, TF over GST control)	1.4 fold enrichment (6-mer frequency, TF over GST control)	1.41 fold enrichment (6-mer frequency, TF over GST control)	1.37 fold enrichment (6-mer frequency, TF over GST control)	1.26 fold enrichment (6-mer frequency, TF over GST control)	1.34 fold enrichment (6-mer frequency, TF over GST control)	1.27 fold enrichment (6-mer frequency, TF over GST control)	1.16 fold enrichment (6-mer frequency, TF over GST control)	1.26 fold enrichment (6-mer frequency, TF over GST control)	1.55 fold enrichment (6-mer frequency, TF over GST control)	1.25 fold enrichment (6-mer frequency, TF over GST control)	1.22 fold enrichment (6-mer frequency, TF over GST control)	1.29 fold enrichment (6-mer frequency, TF over GST control)	1.27 fold enrichment (6-mer frequency, TF over GST control)	1.11 fold enrichment (6-mer frequency, TF over GST control)	1.23 fold enrichment (6-mer frequency, TF over GST control)	1.25 fold enrichment (6-mer frequency, TF over GST control)
ACCTCA	1.2 fold enrichment (6-mer frequency, TF over GST control)	1.16 fold enrichment (6-mer frequency, TF over GST control)	1.29 fold enrichment (6-mer frequency, TF over GST control)	1.15 fold enrichment (6-mer frequency, TF over GST control)	1.23 fold enrichment (6-mer frequency, TF over GST control)	1.28 fold enrichment (6-mer frequency, TF over GST control)	1.22 fold enrichment (6-mer frequency, TF over GST control)	1.19 fold enrichment (6-mer frequency, TF over GST control)	1.19 fold enrichment (6-mer frequency, TF over GST control)	1.17 fold enrichment (6-mer frequency, TF over GST control)	1.16 fold enrichment (6-mer frequency, TF over GST control)	1.33 fold enrichment (6-mer frequency, TF over GST control)	1.2 fold enrichment (6-mer frequency, TF over GST control)	1.26 fold enrichment (6-mer frequency, TF over GST control)	1.2 fold enrichment (6-mer frequency, TF over GST control)	1.24 fold enrichment (6-mer frequency, TF over GST control)	1.32 fold enrichment (6-mer frequency, TF over GST control)
AGGAAG	1.24 fold enrichment (6-mer frequency, TF over GST control)	1.32 fold enrichment (6-mer frequency, TF over GST control)	1.24 fold enrichment (6-mer frequency, TF over GST control)	1.63 fold enrichment (6-mer frequency, TF over GST control)	1.23 fold enrichment (6-mer frequency, TF over GST control)	1.57 fold enrichment (6-mer frequency, TF over GST control)	2.12 fold enrichment (6-mer frequency, TF over GST control)	1.44 fold enrichment (6-mer frequency, TF over GST control)	1.26 fold enrichment (6-mer frequency, TF over GST control)	1.24 fold enrichment (6-mer frequency, TF over GST control)	1.44 fold enrichment (6-mer frequency, TF over GST control)	1.51 fold enrichment (6-mer frequency, TF over GST control)	1.21 fold enrichment (6-mer frequency, TF over GST control)	1.11 fold enrichment (6-mer frequency, TF over GST control)	1.4 fold enrichment (6-mer frequency, TF over GST control)	1.52 fold enrichment (6-mer frequency, TF over GST control)	1.5 fold enrichment (6-mer frequency, TF over GST control)
